Source: PubChem
Most compounds without a hit are left out; they make up all but 3.5% or so of the library.
MITF inh = blocks human microphthalmia-associated transcription factor; O75030; AlphaScreen MITF homodimerization, bead proximity signal; inhibition, % at 2.6 µM; 0.91% of 650,000 active; in the data active = inhibition above about 50%;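 also: 0% = vehicle wells with protein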
Target sequence (O75030 whole entry, looked up): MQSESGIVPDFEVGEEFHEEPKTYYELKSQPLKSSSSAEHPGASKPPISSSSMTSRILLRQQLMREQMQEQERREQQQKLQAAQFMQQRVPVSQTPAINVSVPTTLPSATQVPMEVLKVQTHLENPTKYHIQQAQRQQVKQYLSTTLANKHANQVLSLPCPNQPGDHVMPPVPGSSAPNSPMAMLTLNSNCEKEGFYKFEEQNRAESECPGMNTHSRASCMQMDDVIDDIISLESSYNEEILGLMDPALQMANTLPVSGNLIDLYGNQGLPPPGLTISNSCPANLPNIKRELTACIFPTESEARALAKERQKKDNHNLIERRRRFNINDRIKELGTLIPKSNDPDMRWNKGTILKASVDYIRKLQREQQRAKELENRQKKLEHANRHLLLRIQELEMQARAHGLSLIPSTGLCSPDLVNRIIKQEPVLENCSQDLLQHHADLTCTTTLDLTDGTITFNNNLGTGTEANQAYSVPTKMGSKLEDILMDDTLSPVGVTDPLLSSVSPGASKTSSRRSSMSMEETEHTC
GPR151 activ = activators of human GPR151. 1% of 650,000 active. Q8TDV0. PathHunter beta-arrestin GPR151 cells, luminescence. activation, % at 11.2 µM. AID 1508602; in the data active = activation above about 4.9%;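 also: 0% = median of compound wells and 100% = cells with positive control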
TEAD-YAP inh = TEAD-YAP interaction inhibition. 1.4% of 640,000 active. HEK-TIYL cells, TEAD-Gal4/YAP UAS-luciferase luminescence. inhibition, % at 9.12 µM; in the data active = inhibition above about 32%;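 also: 0% = median of test compound wells and 100% = reference inhibitor wells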
FBW7 activator = human FBW7 E3 ligase activation, primary screen. AlphaScreen FBW7–phospho-cyclin E peptide binding, activator screen. normalized activity (activation), % at 26.1 µM. 0.13% of 650,000 active. Q969H0; in the data active = normalized activity above about 1.9%;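 also: purified mutant Fbw7 with reduced substrate affinity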
MITF inh conf = human MITF inhibition, confirmation; shares compounds with MITF inh; AlphaScreen MITF homodimerization, biotin/His-MITF beads; inhibition, % at 2.6 µM; 16% of 4,700 active; AID 1259372;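 active = inhibition above a cutoff derived from the DMSO control wells, cut at about 28% in these data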;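 also: 0% = MITF dimer wells with DMSO only; inhibitors lower the bead chemiluminescence by keeping MITF from dimerizing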
AlphaScreen DR = counter-screen: compounds optically interfering with AlphaScreen; AlphaScreen optical interference counterscreen, cell-free; 6% of 480 active; shares compounds with MITF inh; IC50, µM; call rule not given here
AlphaScreen intf2 = optically interferes with AlphaScreen signal; 7.6% of 4,700 active; inhibition, % at 2.6 µM; shares compounds with MITF inh; AID 1259376; LysRS AlphaScreen counterscreen, signal interference, triplicate;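 active = inhibition above a cutoff derived from the DMSO control wells, cut at about 30% in these data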
* hit, by the source's call; / = no result given.

SMILES	MITF inh	GPR151 activ	TEAD-YAP inh	FBW7 activator	MITF inh conf	AlphaScreen intf2	others
CCc1cc2c(=O)c(-c3ccc4c(c3)OCO4)c(C(F)(F)F)oc2cc1OC(C)C	16	-2	-8	0	/	/
COc1ccc(OCCNCc2ccco2)cc1	52*	2	0	0	-18	-2
COc1ccccc1N1CCN(C2CCN(C3CCCCC3)CC2)CC1	69*	-1	-2	0	-8	-2
CCN1CCN(CCCCOc2ccccc2OC(C)C)CC1	51*	4	-4	0	13	19
CCn1c(=O)c(=O)[nH]c2cc(C(=O)NCC(c3ccc(OC)cc3)N(C)C)ccc21 (stereo unspecified)	-2	3	1	0	/	/
O=S(=O)(c1ccc(C(F)(F)F)cc1)N1CCC(c2nc3ccccc3[nH]2)CC1	-5	0	4	1	/	/
O=c1c2ccccc2nc(SCc2cc(F)cc3c2OCOC3)n1C1CCCCC1	69*	-2	2	0	10	-1
O=C(/C=C/c1ccc2c(c1)OCO2)CC1(O)C(=O)N(Cc2ccccc2)c2ccccc21 (stereo unspecified)	68*	0	16	0	6	14
CCOC1=CC(c2ccc3c(c2)OCO3)CC(=O)c2c(C)oc(C)c21 (stereo unspecified)	57*	0	12	0	42*	22	AlphaScreen DR=>6.5
COc1ccc(C(CNc2nnnn2-c2ccccc2)N2CCOCC2)cc1 (stereo unspecified)	51*	1	1	0	3	0
Cn1c(=O)c2c(nc3n(CCc4ccccc4)c(-c4ccccc4)cn23)n(C)c1=O	-17	1	8	0	/	/
COc1ccc(CNC(=O)c2cnn3c2NC(c2ccc4c(c2)OCO4)CC3C(F)(F)F)cc1 (stereo unspecified)	68*	1	-21	0	-9	-3
O=C(O)CCCNC(=O)/C=C/c1ccco1	62*	1	3	0	59*	3	AlphaScreen DR=>6.5
COCCn1c(C)nnc1SCC(N)=O	83*	-1	16	1	6	5
Cn1nc(CC(=O)Nc2ccccc2Br)c2ccccc2c1=O	-4	-1	25	0	/	/
O=C(COC(=O)c1ccc(O)cc1)NC1CCCCC1	59*	0	11	0	-3	5
CN1C(=O)C2(c3ccccc31)c1c(oc3ccccc3c1=O)C(=O)N2CC1CCCO1 (stereo unspecified)	15	2	-23	0	/	/
CCN(CCN(C)C)Cc1ccc(Cl)cc1Cl	56*	0	-6	0	-5	-5
CC(=O)c1ccc(-c2ccc(C=C3C(=O)N(C)C(=S)N(C)C3=O)o2)cc1	-5	-1	-14	0	/	/
CCOC(=O)C1=C(c2ccccc2)NC(=O)NC1c1cc(Cl)c(O)c(OCC)c1 (stereo unspecified)	20	0	5	0	/	/
COc1cc(C(=O)COC(=O)Cc2ccsc2)cc(OC)c1OC	-8	0	8	0	/	/
Cc1ccccc1OC(C)C(=O)Nc1ncn[nH]1 (stereo unspecified)	13	1	4	0	/	/
CCCCC(C(=O)O)N1C(=O)/C(=C\c2ccco2)SC1=S (stereo unspecified)	28	0	-2	0	/	/
COc1ccc(/C=N\NC(=O)c2ccc(C)nc2)cc1OC	0	0	14	0	/	/
O=C(OC1CCCCC1=O)c1ccc(S(=O)(=O)N2CCCc3ccccc32)cc1 (stereo unspecified)	5	0	-1	0	/	/
SMILES	MITF inh	GPR151 activ	TEAD-YAP inh	FBW7 activator	MITF inh conf	AlphaScreen intf2	others
COc1ccc(Br)cc1CN1CCCC(C(=O)N2CCCCC2)C1 (stereo unspecified)	84*	0	6	0	9	19
O=C(c1cccs1)N1CCC(N2CCCCCC2)CC1	55*	-2	9	1	-7	-7
Cc1ccsc1CN1CCN(Cc2ccc3c(c2)OCO3)CC1	56*	0	0	0	2	5
CCCCCc1ccc(-c2ccc(C(=O)Oc3ccc(C(C)=O)cc3)cc2)nc1	-6	1	3	0	/	/
O=C(Nc1ccc(-c2cn[nH]c2)c(C(F)(F)F)c1)C1COc2ccccc2O1 (stereo unspecified)	61*	0	-37	1	37*	3	AlphaScreen DR=>6.5
C=CCNCCOc1ccc(C)cc1[N+](=O)[O-]	52*	3	-3	0	-23	-3
Cc1nn(-c2ccccc2)c(C)c1/C=C/C(=O)OCC(=O)c1ccc2c(c1)OCCO2	-3	0	-4	0	/	/
